# Assay outcomes from PubChem.
# SW480 rerep = induces DNA re-replication in SW480 colon adenocarcinoma cells; SW480 DNA re-replication, Hoechst DNA content imaging, 48 h; Potency, µM (highest dose often 46.1 µM), inactives show at the highest dose re-replication activation, most hits filed as activators; 340,000 tested, 1.8% active; note: % of control where 0% means no effect; nearly all actives have a fitted effect of over 55% in size
#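 Readout is total intensity of Hoechst-stained nuclei, excited at 405 nm and collected at 500-530 nm. Compound treatment lasted 48 hr at 37 C in 5% CO2 before staining.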
# KB-V1 cytotox = KB-V1 MDR subline cytotoxicity; Potency, µM (titrated, usually from 46.1 µM), actives largely listed as cytotoxic; 400,000 tested, 3.4% active; KB-V1 MDR cells viability, CellTiter-Glo, 72 h; note: % is set by controls: 0 for no effect and ±100 for the full control effect; nearly all actives have a fitted effect of over 60% in size
#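 In this primary screen, KB-V1 cells overexpressing P-gp are incubated with library compounds (lowest to highest concentration) for 72 h at 37 degrees C before a luminescent ATP viability read.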
# PINK1 modulator = modulators of PINK1 expression; Potency, µM (titrated, usually from 76.6 µM), for the others: at the top dose activation (PINK1 increase), most hits filed as activators; AID 624263; PINK1 immunofluorescence, high-content cytometry, 24 h; 410,000 tested, 0.2% active; active = well fitted activation curve with a large enough effect; inconclusive = small, poorly fitted or top-dose-only effect; cell line not stated here; note: % of control where 0% means no effect; nearly all actives have a fitted effect of over 65% in size
#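 Stable cell line, 250 cells/well, 12 h attachment; compounds pinned at 5 concentrations, 24 h; CCCP control. Fixed with nuclear dye, primary antibodies 12 h at 10 degrees C, secondary plus cell stain; laser-scanning cytometer read.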
# KB-3-1 cytotox = KB-3-1 parental cell cytotoxicity | KB-3-1 viability, CellTiter-Glo ATP luminescence, 72 h | Potency, µM (doses to about 46.1 µM), hits mostly cytotoxic | 400,000 tested, 1.4% active; note: % is set by controls: 0 for no effect and ±100 for the full control effect; nearly all actives have a fitted effect of over 60% in size
#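 Multi-concentration cytotoxicity screen in KB-3-1 cells grown in DMEM lacking phenol red with 10% FBS. After 72 h at 37 °C with compound, ATP-dependent luminescence was recorded.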
# MCF10A rereplic = inducers of DNA re-replication in MCF 10A breast cells | MCF 10A DNA re-replication, Hoechst nuclear intensity, 48 h | Potency, µM (doses to about 46.1 µM), for inactives: top-dose activity, positive = re-replication, usual class: activators | 350,000 tested, 2.9% active | AID 624296; note: % of control where 0% means no effect; nearly all actives have a fitted effect of over 50% in size
# 12-LOX inh = inhibitors of human 12S-lipoxygenase ALOX12. 580,000 tested, 1.1% active. P18054. Potency, µM (top dose mostly 108 µM), for the others: at the top dose activity change, negative = inhibition, most hits filed as inhibitors. purified 12hLO, xylenol orange hydroperoxide absorbance; note: % is set by controls: 0 for no effect and ±100 for the full control effect
# Target sequence (P18054 whole entry, looked up): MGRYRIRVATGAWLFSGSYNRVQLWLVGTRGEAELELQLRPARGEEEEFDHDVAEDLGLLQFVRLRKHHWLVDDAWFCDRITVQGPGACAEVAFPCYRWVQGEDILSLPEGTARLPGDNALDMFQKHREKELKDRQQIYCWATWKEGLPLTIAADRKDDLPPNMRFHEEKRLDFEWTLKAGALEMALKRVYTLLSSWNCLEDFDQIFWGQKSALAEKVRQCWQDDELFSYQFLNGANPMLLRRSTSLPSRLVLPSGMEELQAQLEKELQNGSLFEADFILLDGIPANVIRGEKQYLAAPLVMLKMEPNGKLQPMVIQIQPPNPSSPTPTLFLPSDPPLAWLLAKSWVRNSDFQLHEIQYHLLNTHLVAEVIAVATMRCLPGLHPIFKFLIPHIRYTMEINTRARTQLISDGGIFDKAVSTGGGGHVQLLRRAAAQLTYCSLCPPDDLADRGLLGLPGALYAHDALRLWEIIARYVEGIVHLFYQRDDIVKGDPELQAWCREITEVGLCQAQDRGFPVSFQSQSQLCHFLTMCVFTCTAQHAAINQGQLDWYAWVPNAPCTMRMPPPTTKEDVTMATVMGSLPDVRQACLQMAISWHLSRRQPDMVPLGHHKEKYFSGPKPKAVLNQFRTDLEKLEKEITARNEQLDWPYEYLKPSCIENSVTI
#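 Hydroperoxide product was detected by ferrous iron/xylenol orange as the 573 to 405 nm absorbance ratio. Arachidonic acid at 40 uM (final) was turned over for 30 min at room temperature by 150 nM human 12hLO, pH 7.0 Hepes buffer, after 15 min compound preincubation.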
# Numbers without * were called inactive; i = inactive; ? = inconclusive; / = not tested or not shown; ! = repeats disagree; [ ] = another dose, or the depositor's remark. Hits are enriched below; roughly 5.8% of the tested compounds scored in any of these assays. Unless noted, calls come from the whole dose curve; as a rule, active = well fitted curve in the direction sought with a large enough effect; inconclusive = small, poorly fitted or top-dose-only effect, or another doubt; inactive = no such curve, though single readings can be large; an effect the other way counts as inactive or inconclusive. Potency is the fitted concentration of half-maximal effect.
SMILES,SW480 rerep,KB-V1 cytotox,PINK1 modulator,KB-3-1 cytotox,MCF10A rereplic,12-LOX inh
COc1cc2c(cc1OC)C1(CCCC1)CNC2c1ccc([N+](=O)[O-])cc1 (configuration not stated),23.1µM*,i,-1.1%,i,-32.9%,?
O=S(=O)(c1ccccc1)c1ncc(C(F)(F)F)cc1Cl,?,i,-2.4%,i,6.31µM*,?
CCc1c(C)sc(NC(=O)c2cc(-c3cc(OC)ccc3OC)on2)c1C#N,-0.9%,?,8.5%[38.3 µM],i,2.59µM*,0.2%
O=S(=O)(CCSc1nnnn1C1CC1)c1cc(Cl)ccc1Cl,/,/,/,/,/,-24.7%
CCOc1ccc(-c2cc(-c3nc(-c4cccnc4)no3)[nH]n2)cc1,/,/,/,/,/,6.0%
Cc1ccccc1N1C(=O)c2cccc3c(N(C)CCO)ccc(c23)C1=O,?,18.4µM*,/,i,-3.9%,?
Cc1c(Cl)cccc1NC(=S)NCCc1ccc(F)cc1,-0.8%,?,9.5%,i,9.8%,?
O=c1[nH]c(=O)n(CCc2ccccc2)c2nccc(-c3ccccc3)c12,/,/,/,/,/,11.1%
CC1CC(C)CN(c2ccc(-n3cnnn3)cc2[N+](=O)[O-])C1 (configuration not stated),1.7%,?,1.6%,5.17µM*,-2.4%,221.1%
Cc1cc(-c2nc3cc(NC(=O)C(C)C)ccc3o2)ccc1Br,/,/,/,/,/,-6.9%
Cc1ccc(Oc2ccccc2NC(=O)CSCC(=O)Nc2cc(C)on2)cc1,-4.7%,4.61µM*,-0.5%,?,?,16.3%
COc1ccc(-c2csc(NC(=O)c3cc(C)on3)c2C#N)cc1OC,3.4%,16.4µM*,24.2%[38.3 µM],i,?,-16.9%
CCO[C@H]1CN(Cc2ccc(OC)c(OCc3cccc(F)c3)c2)C[C@@H]1O,/,/,/,/,/,4.1%
Cc1cc2c(cc1C)CSC(c1ccccc1O)SC2,?,18.4µM*,0.2%[38.3 µM],?,?,?
CCN1C(=O)C(=O)c2cc(C)ccc21,?,i,3.2%,?,?,-5.2%
O=C1/C(=C/c2ccccc2)COc2ccccc21,/,/,/,/,/,13.4%
Cc1cccc(/C=C/c2nc3ccccc3c(=O)[nH]2)c1,5.17µM*,?,-1.0%,?,8.2µM*,1.1%
CN(C)/N=C/C=C1\CCC/C(=C\c2ccc(F)c(F)c2)C1=O,?,?,-1.0%,?,14.1µM*,-65.1%
Cc1cc(C)c(NC(=O)c2cc(=O)c3ccccc3o2)c(Cl)c1,/,/,/,/,/,4.8%
COc1ccc(Oc2c(C)oc3cc(OCC(=O)c4ccccc4)ccc3c2=O)cc1,/,/,/,/,/,27.0%
CC1=C(C(=O)Nc2ccc(C)cc2C)C2(CCCCC2)OC1=O,/,/,/,/,/,-24.5%
Cc1ccc2cc3cc(C(=O)NC4CCCCC4)sc3nc2c1,/,/,/,/,/,35.7%
CCc1c(C)sc(NC(=O)c2cc(-c3ccc(O)cc3)on2)c1C#N,14.6µM*,i,6.7%,i,11.6µM*,-14.4%
CCn1c(-c2cc(OC)c(OC)c(OC)c2)n[nH]c1=S,4.1%,10.3µM*,-0.2%,i,-7.5%,?
Cc1ccc(-c2nc3ccccc3s2)cc1NC(=O)c1cc(-n2cnnc2)ccc1Cl,2.0%,i,3.55µM*,i,?,-8.6%[57.4 µM]
SMILES,SW480 rerep,KB-V1 cytotox,PINK1 modulator,KB-3-1 cytotox,MCF10A rereplic,12-LOX inh
COc1ccc(Cl)cc1-n1nnc(-c2nc(-c3cc(OC)c(OC)c(OC)c3)no2)c1C,/,/,/,/,/,1.7%
CC1(C)OC(c2ccccc2O)OC1(C)C,/,/,/,/,/,75.4%
Cc1cccc(C(=O)N2CCC3(CC2)c2[nH]c4ccccc4c2CCN3C)c1,/,/,/,/,/,22.7%
C=CCNc1nc(N2CCCCC2)c(C#N)c2c1CN(Cc1ccccc1)CC2,?,i,-0.5%,?,16.4µM*,-10.5%
Cc1cccc(-n2c(C)nc3cc(C(=O)NCc4ccc5c(c4)OCO5)ccc32)c1,?,16.4µM*,4.2%,i,-67.7%,0.5%
CCOC(=O)c1c(-c2ccc(OC)cc2)csc1NC(=O)CSc1ccccc1,7.5%,i,-0.9%,?,7.31µM*,0.0%
CCOc1ccc(CNC(=O)c2cc3c(s2)-c2ccccc2OC3)cc1,/,i,4.9%,i,/,-4.0%
COc1ccc(OC)c(Nc2cc(C)c3ccccc3n2)c1,28.3%,i,6.7%,i,?,10.0%
O=C1CCCC2=C1C1(CCCC1)N=C(Nc1nc3ccccc3s1)N2,-2.9%,i,11.2µM*,i,?,12.5%
COc1ccc(CN(C(=O)COc2cccc(C)c2C)c2ccccn2)cc1OC,/,/,/,/,/,-23.8%
CCOc1ccc(Nc2oc(COc3ccccc3F)nc2C#N)cc1,/,/,/,/,/,5.6%
Cc1ccc(CN2CCc3nc(C(C)C)nc(-c4ccc(O)cc4)c3CC2)cc1,/,/,/,/,/,44.7µM*
COc1ccc(/C=N\NC(=O)c2cc3c(ccc4ccccc43)o2)cc1O,?,i,5.2%,?,11.6µM*,-104.0%
Cc1cccc(NC(=S)NCc2ccc3c(c2)cc(C)n3C)c1C,?,i,4.4%,?,13µM*,35.5µM*
Cc1csc(NC(=O)CSc2ccccc2)n1,/,/,/,/,/,-25.7%
CN(C)CCCN(C(=O)c1ccc(C(=O)c2ccccc2)cc1)c1nc2cc3c(cc2s1)OCO3,?,20.6µM*,-2.6%,?,?,-29.1%
CC1CCCCN1C(=O)CN1CCN(C(=O)CCc2c[nH]c3ccccc23)CC1 (configuration not stated),/,/,/,/,/,-11.4%
Cc1cc(C)cc(Nc2nc(-c3ccccc3F)no2)c1,/,/,/,/,/,28.0%
COc1ccc(/C=N/Nc2cc(C)nc3ccccc23)cc1,4.11µM*,?,-0.7%,14.6µM*,1.64µM*,0.0%
CCn1c(-c2cccc(Cl)c2)n[nH]c1=S,-2.9%[9.22 µM],?,0.0%,i,2.2%,28.2µM*
O=C1CSC(=S)N1N=Cc1c(O)ccc2ccccc12,?,?,-3.7%,?,?,11.2µM*
CC(C)Oc1nc2ccccc2nc1N1CCC(C(=O)NCc2ccccc2Cl)CC1,/,/,/,/,/,-32.2%
CC(C)Oc1ccc(Cl)cc1Nc1nc(NCCO)nc(N2CCCC2)n1,?,?,-0.9%,i,23.1µM*,-15.0%
NCc1ccc(-c2ccc(F)cc2)cc1,/,/,/,/,/,7.3%[12.5 µM]
COc1ccc(-n2cnnc2SCC(=O)NC2CC2)cc1,/,i,0.2%,i,/,6.3%
Cc1ccc(O)c(CNc2cccc3cccnc23)c1,4.3%,i,4.4%,i,14.4%,-14.9%
